Laboratory results as given in PubChem BioAssay (NCATS).
Records with an inconclusive call do not appear. Values without a mark were called inactive. Active and inactive are the calls of the source. Calls come from the whole dose curve; as a rule, active = well fitted inhibition curve with a large enough effect in the repeat runs; inconclusive = weak or mixed curves; inactive = flat fitted curve, though single readings scatter. Numbered stars: 1 amine (or outer) side, 2 acyl side, 3 side chain; on linkers, the order of the positions; unused ones are H or OH. Bridge positions count the residues as written; N and C are the ends. Square brackets hold non-standard residues; d marks the D form. Peptide text beside a SMILES is read from it. I, II: the chains in the order shown. Actinocin(9to1) = Cc1c2oc3c(C)ccc(C(=O)[*:1])c3nc-2c(C(=O)[*:2])c(N)c1=O; aThr = C[C@H](O)[C@H](N)C(=O)O; NMeV = CN[C@H](C(=O)O)C(C)C; Sar = CNCC(=O)O

target: Cytochrome P450 2D6 (Homo sapiens) (UniProt P10635); test: Cytochrome P450 family 2 subfamily D member 6 (CYP2D6) small molecule antagonists: luciferase biochemical (cell-free) qHTS assay (AID 1645840); settings: P450-Glo CYP2D6 enzyme, luciferin luminescence, 1 h; series mostly up to 57.4 µM; activity change, negative = inhibition: at the top concentration; note: nearly all actives have a fitted effect of over 55% in size
Sequence (P10635 whole entry, looked up): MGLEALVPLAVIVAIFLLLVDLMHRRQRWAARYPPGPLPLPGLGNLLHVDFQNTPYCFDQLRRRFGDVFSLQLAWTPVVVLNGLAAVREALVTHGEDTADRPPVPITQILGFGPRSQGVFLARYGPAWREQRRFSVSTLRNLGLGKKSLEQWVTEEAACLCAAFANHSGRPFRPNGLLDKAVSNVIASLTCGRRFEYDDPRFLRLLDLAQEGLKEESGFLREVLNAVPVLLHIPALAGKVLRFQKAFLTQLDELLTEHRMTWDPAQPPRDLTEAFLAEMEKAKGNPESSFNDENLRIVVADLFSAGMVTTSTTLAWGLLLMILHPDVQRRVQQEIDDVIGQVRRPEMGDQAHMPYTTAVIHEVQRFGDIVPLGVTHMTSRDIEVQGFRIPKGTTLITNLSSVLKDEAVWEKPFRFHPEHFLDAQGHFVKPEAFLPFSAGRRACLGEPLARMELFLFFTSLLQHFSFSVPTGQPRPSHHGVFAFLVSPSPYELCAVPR
Method: National Center for Advancing Translational Sciences [NCATS] Assay Overview: Cytochrome P450 (CYP) enzymes are membrane-bound hemeproteins that play a key role in metabolism of drugs and xenobiotics. Assaying the effect of chemicals on CYP isozymes is useful to minimize the adverse drug reactions and toxicities in drug development process. Chemical compounds were tested for their effect on CYP enzyme activities by using P450-Glo (TM) screening systems (Promega Corporation, Madison, WI). These systems provide a luminescent method containing proluciferin substrates and are converted to luciferin products by CYP isozymes. The luciferin products formed are detected with a luciferin detection reagent, and the amount of light produced is proportional to CYP activity. P450-Glo (TM) CYP2D6 screening system (Catalog. No. V9890) was used to detect the compounds that interfere in CYP2D6 activity.
Assay Protocol Summary: Two ul of enzyme-substrate mix was dispensed into medium binding white/solid 1536-well plates (Greiner Bio-One North America Inc., Monroe, NC) using a Flying Reagent Dispenser (FRD, Aurora Discovery, San Diego, CA). […] The assay plates were incubated at room temperature for 10 min. Then 2 ul of NADPH regeneration solution was added to each well of the assay plates using an FRD and incubated at room temperature for 1 h. The reaction was stopped by adding 4 ul of detection reagent using an FRD and after 20 min incubation at room temperature, the luminescence signal was measured using a ViewLux plate reader (Perkin Elmer, Shelton, CT). Data were expressed as relative luminescence units.
% is set by controls: 0 for no effect and ±100 for the full control effect; potency is the fitted concentration of half-maximal effect.

Compound	Potency	activity change, negative = inhibition [%]
C=CC(=O)Nc1cc(Nc2nccc(-c3cn(C)c4ccccc34)n2)c(OC)cc1N(C)CCN(C)C	23.9 µM (active)	
CC(C)n1cnc2c(Nc3cccc(Cl)c3)nc(NCCO)nc21	16.9 µM (active)	
CS(=O)(=O)c1ccc(-c2cn3ccccc3n2)cc1	5.49 µM (active)	
Cn1c(NC[C@@H](N)Cc2ccccc2)nc(-c2ccncc2)c(-c2ccc3ccccc3c2)c1=O	19 µM (active)	
CCCCCCCC[N+](C)(C)CCCCCCCC	0.674 µM (active)	
O=C1c2ccc(O)c(O)c2C(=O)c2c(O)ccc(O)c21	21.3 µM (active)	
Cc1[nH]c(/C=C2\C(=O)Nc3ccccc32)c(C)c1CCC(=O)O		-16.3
Cc1nc(C)c2c(n1)N(Cc1ccc(-c3ccccc3-c3nn[nH]n3)cc1)C(=O)CC2		-2.72
CNc1ccc([N+](=O)[O-])cc1-n1cnc(-c2ccc(C(F)(F)F)cc2)c1	0.756 µM (active)	
CCCCOc1ccc(-c2cncc(C(=O)NCc3cccnc3N3CCOCC3)c2)cc1Cl	12 µM (active)	
CCCc1c(C(C)C)nc(C(C)C)c([C@@H](C)O)c1-c1ccc(F)cc1O	2.39 µM (active)	
CCCCn1c(-c2ccccc2)nc(-c2ccccc2)c1CN(Cc1ccc2c(c1)OCO2)Cc1ccc2c(c1)OCO2	0.849 µM (active)	
COc1ccc(Cl)cc1[C@@]1(F)C(=O)Nc2cc(C(F)(F)F)ccc21	23.9 µM (active)	
CCCCc1nc(C)c(CC(=S)N(C)C)c(=O)n1Cc1ccc(-c2ccccc2-c2nn[nH]n2)cc1		5.8
N#C/C(=C(/N)Sc1ccc(N)cc1)c1ccccc1C(F)(F)F	16.9 µM (active)	
CC(=O)c1c(OCCN2CCCCC2)c(OCCC(C)c2ccc(F)cc2)c2oc(C)nc2c1C (stereo not given)	0.477 µM (active)	
C[C@H](NC(=O)C(C)(C)Oc1ccc(C(F)(F)F)cn1)[C@@H](Cc1ccc(Cl)cc1)c1cccc(C#N)c1	1.9 µM (active)	
CN(CCCNC(=O)c1ccc2nc3c(c(Cl)c2c1)CCCC3)Cc1ccccc1	1.34 µM (active)	
CN(C)CC(=O)Nc1ccc2[nH]c(=O)c3ccccc3c2c1		16.3
CC(=O)N1CCN([C@H]2CCN(C(=O)N(C)[C@H](C)c3cc(C(F)(F)F)cc(C(F)(F)F)c3)[C@@H](c3ccc(F)cc3C)C2)CC1	26.8 µM (active)	

Compound	Potency	activity change, negative = inhibition [%]
Cc1ccc(Nc2nnc(-c3ccc(C)c(S(=O)(=O)NCc4nc5ccccc5[nH]4)c3)c3ccccc23)cc1	6.01 µM (active)	
CCOC(=O)c1cccc(CNc2ccc(N(C)C(=O)Nc3ccccc3)cc2)c1	5.35 µM (active)	
Cc1ccc(-c2nnc(Nc3ccc(Br)cc3)c3ccccc23)cc1S(=O)(=O)NCc1nc2ccccc2[nH]1	3.38 µM (active)	
CN(C)C(=O)c1cc2cnc(Nc3ccc(N4CCNCC4)cn3)nc2n1C1CCCC1		4.11
Cc1c2oc3c(C)ccc(C(=O)N[C@@H]4C(=O)N[C@@H](C(C)C)C(=O)N5CCC[C@@H]5C(=O)N(C)CC(=O)N(C)[C@@H](C(C)C)C(=O)O[C@H]4C)c3nc-2c(C(=O)N[C@@H]2C(=O)N[C@@H](C(C)C)C(=O)N3CCC[C@@H]3C(=O)N(C)CC(=O)N(C)[C@@H](C(C)C)C(=O)O[C@H]2C)c(N)c1=O (I: [aThr]V[dP][Sar][NMeV] / II: [aThr]V[dP][Sar][NMeV]; ester I:1-I:C, II:1-II:C; linker I:N-II:N via Actinocin(9to1))		-28.6
COc1cc2nc(-c3cc(F)ccc3O)nc(N[C@@H]3CNC[C@H]3C(C)(C)O)c2cc1OC	19 µM (active)	
O=C(Nc1ncc(SCCN2CCCC2)s1)C1(c2ccc(S(=O)(=O)C3CC3)cc2)CC1C1CCCCC1 (stereo not given)	21.3 µM (active)	
COc1cc2ncnc(Nc3ccc(Oc4ccccc4)cc3)c2cc1OC	19 µM (active)	
COc1cc(N2CCN(C)CC2)ccc1Nc1nccc(-c2cn(C)c3cnccc23)n1		-10.5
Clc1ccccc1CNCC1CCC(CNCc2ccccc2Cl)CC1 (stereo not given)	0.151 µM (active)	
COc1ccc2c(c1)C[C@H](C(=O)Nc1ccc(-c3cn[nH]c3)cc1OCCN(C)C)CO2	9.52 µM (active)	
CC(C)(C)c1ccc(CNC(=S)NCc2ccc(NS(C)(=O)=O)c(F)c2)cc1	3.38 µM (active)	
Cn1cc(-c2cnc3ccc4ccc(CS(=O)(=O)NCc5ccccn5)cc4c(=O)c3c2)cn1	12 µM (active)	
CC(C)N(CCCNC(=O)Nc1ccc(C(C)(C)C)cc1)C[C@H]1O[C@@H](n2cc(Br)c3c(N)ncnc32)[C@H](O)[C@@H]1O	15.1 µM (active)	
CNC(=O)c1cccc2cc(Oc3ccnc4cc(OCC5(N)CC5)c(OC)cc34)ccc12		-18.2
CC(C)c1ccc(NC(=O)C(c2ccccc2)N(C)C(=O)Cc2c[nH]c3ccccc23)cc1 (stereo not given)	10.7 µM (active)	
O=C(Nc1ccc(F)cc1)N1CCc2ccccc2C1c1ccc(C(F)(F)F)cc1 (stereo not given)	9.52 µM (active)	
c1ccc(-c2cnc(Nc3ccc(OCCN4CCCC4)cc3)s2)cc1	10.7 µM (active)	
Cc1nnsc1C(=O)Nc1ccc(-n2nc(C(F)(F)F)cc2C(F)(F)F)cc1	10.7 µM (active)	
CNCc1ccc(C)c(NC(=O)c2ccc(Nc3nc(-c4ccccc4)c4ccccc4n3)cc2)c1	12 µM (active)	
